Sampled rows, rich in hits. Any-hit rate of the full collection: about 7%.
ATXN2 expr inh – Primary qHTS for Inhibitors of ATXN expression. HEK-293 ATXN2-luciferase reporter, luminescence, 24 h. Potency, µM (doses to about 57 µM), for inactives: at the highest dose activity change, negative = inhibition, usual class: inhibitors. 360,000 compounds, 0.72% hits. AID 1745845, 2022; further: potency means the concentration at half of the fitted maximal effect; on the % scale 0 is the no-effect control and ±100 the full control effect; nearly all actives have a fitted effect of over 55% in size
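qHTS (up to 57 uM final) was run with 24 h compound exposure of reporter cells at 37 °C. Each well was multiplexed: SteadyGlo luminescence measured ATXN2-luciferase expression after a fluorogenic Gly-Phe-AFC viability readout (25 uM final).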
S2 tox – Viability Counterscreen for Primary qHTS for Inhibitors of ATXN expression; AID 651635, 2014; 400,000 compounds, 0.49% hits; S2 cells (HEK-293 line with an ATXN2-luciferase reporter) viability, CellTiter-Fluor protease fluorescence, 24 h; Potency, µM (titrated, usually from 56.7 µM), most hits filed as cytotoxic; further: potency means the concentration at half of the fitted maximal effect; nearly all actives have a fitted effect of over 40% in size
IL1B secr inh – qHTS for Inhibitors of Inflammasome Signaling: IL-1-beta AlphaLISA Primary Screen | THP-1 LPS/ATP IL-1B secretion, AlphaLISA, 16 h; hits give low values | activity change, % at 57.5 µM | 360,000 compounds, 4.7% hits; in the data active means activity change below about -50%; inconclusive means mostly about -30% to -49%; further: on the % scale 0 is the no-effect control and ±100 the full control effect
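Secreted IL-1B measured by AlphaLISA bead assay after 16 h compound exposure of THP-1 cells; compounds (final up to 57.5 uM) added 1 h before LPS (250 ng/mL) and ATP (1.25 mM) stimulation; lower signal means less secretion.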
a7 integrin act – qHTS for Activators of Integrin-Mediated Alleviation for Muscular Dystrophy. Potency, µM (doses to about 38.3 µM), inactives show at the highest dose activation, usual class: activators. alpha7betagal myoblasts, beta-gal FDG fluorescence, 48 h. AID 624291, 2012. 350,000 compounds, 0.064% hits;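 further: potency means the concentration at half of the fitted maximal effect; 100% = response of the positive control SU9516; nearly all actives have a fitted effect of over 60% in size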
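Alpha7betagal+/- myoblasts (passage 13) were plated 16-24 hr, then exposed to compounds (1:260 dilution of DMSO stock) for 48 hours at 37C. After MPER lysis, β-galactosidase reporter activity was read as FDG fluorescence (ex 480/em 540) after 30 minutes.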
DRD3 antagonist – qHTS of D3 Dopamine Receptor Antagonist: qHTS; D(3) dopamine receptor (Homo sapiens), P35462; D3R cells, DiscoveRx beta-arrestin luminescence, antagonist mode; hits give low values; max response, negative = inhibition, %; 360,000 compounds, 2.5% hits; AID 652054, 2013; in the data active means max response below about -50%; inconclusive means no clear call, values can overlap the other calls; further: on the % scale 0 is the no-effect control and ±100 the full control effect
Target sequence (P35462 whole entry, looked up): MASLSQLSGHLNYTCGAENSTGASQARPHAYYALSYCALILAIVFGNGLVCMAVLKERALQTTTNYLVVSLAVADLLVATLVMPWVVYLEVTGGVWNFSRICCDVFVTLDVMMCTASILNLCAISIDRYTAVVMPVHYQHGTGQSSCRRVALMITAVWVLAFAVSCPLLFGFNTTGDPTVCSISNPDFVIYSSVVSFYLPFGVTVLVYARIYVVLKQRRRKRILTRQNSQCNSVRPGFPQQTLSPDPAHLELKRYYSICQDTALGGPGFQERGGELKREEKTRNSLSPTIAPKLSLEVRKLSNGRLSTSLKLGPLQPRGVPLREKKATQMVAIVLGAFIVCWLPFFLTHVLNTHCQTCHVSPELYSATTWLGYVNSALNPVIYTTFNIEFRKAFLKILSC
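Cells plated overnight at 1500 cells/well, then exposed to library compounds with dopamine controls for 90 minutes at 37 degrees C. DiscoveRx reagent added for 30–60 minutes at room temperature; luminescence read, quantitative HTS format.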
D3 ag – qHTS of D3 Dopamine Receptor Agonist: qHTS; D(3) dopamine receptor (Homo sapiens), P35462; D3R DiscoveRx beta-arrestin cells, luminescence, 90 min; max activation, %; 410,000 compounds, 0.58% hits; AID 652048, 2013; in the data active means max activation above about 30%; further: 0% is about no effect
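Cells at 1500/well, incubated overnight, then treated with pinned compounds (dopamine as control) for 90 min at 37 degrees C. DiscoveRx reagent added for 30 - 60 minutes at room temperature; luminescence read.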
Numbers without * were called inactive; i = inactive; ? = inconclusive; . = no result given; + = active, no number; ! = not active in a repeat; [ ] = another dose, or the depositor's remark. Unless noted, the call rests on the fitted dose curve; in most records, active means well fitted curve in the direction sought with a large enough effect; inconclusive means small, poorly fitted or top-dose-only effect, or another doubt; inactive means no such curve, though single readings can be large; an effect the other way counts as inactive or inconclusive.

SMILES	ATXN2 expr inh	S2 tox	IL1B secr inh	a7 integrin act	DRD3 antagonist	D3 ag
CCOC(=O)C1(CC2CCCCO2)CCN(S(=O)(=O)c2cccc(F)c2)CC1 (stereo not drawn)	11%[11.3 µM]	i	16	-10%	-18	4
Cc1ccc(C(C[N+](=O)[O-])c2c(-c3ccccc3O)[nH][nH]c2=O)cc1 (stereo not drawn)	56%	?	-102*	-74%	-9	-2
FC(F)(F)c1cc(-c2ccccc2)nc(N2CCCCCC2)n1	5%	i	2	-17%	21	1
CCC1Nc2ncnc(N3CCN(c4ccccc4)CC3)c2N(Cc2ccc(Br)cc2)C1=O (stereo not drawn)	-26%	i	?	-23%	+	-88
COc1ccc(OC)c(NC(=O)CN(C)CC(=O)Nc2ccccc2Br)c1	-13%	i	13	1%	5	1
O=C(NCC1CC1)Nc1ccc(Cl)cc1	.	i	-5	3%	13	2
CCC(=O)NCC(c1ccc2c(c1)OCO2)N1CCN(c2ccccc2)CC1 (stereo not drawn)	-4%	i	.	.	.	-21
CC(=O)c1ccc(NC(=S)N(C)C2CCN(C)CC2)cc1	-8%	i	?	13%	?	-4
O=C(COC(=O)CCN1C(=O)c2cccc([N+](=O)[O-])c2C1=O)NC1CCS(=O)(=O)C1 (stereo not drawn)	-16%	i	-5	23%	0	-6
CCc1ccc(CN2CCN(C(=O)c3ccco3)CC2)cc1	-16%	i	?	-26%	-16	69*
COc1cccc(CN(C)C(=O)c2ccc(C)c(S(=O)(=O)N3CCCCC3)c2)c1	-24%	i	27	-9%	-1	-5
CCO[C@H]1OC(C(=O)N2CCCCCCC2)=C[C@@H](c2ccccc2)[C@@H]1CCCO	3%	i	1	4%	6	7
COc1cc(/C=N/NC(=O)c2ccc3c(c2)OCO3)ccc1O	19%	i	14	11%	23	4
O=C(Nc1c(Cl)ccc2nsnc12)c1cccnc1	.	i	-3	6%	21	0
COc1ccc(-c2nn(-c3ccccc3)cc2CO)cc1	35%	i	-27	9%	13	11
Cc1cc(C)nc(SCc2csc(N)n2)n1	-9%	i	16	7%	-51*	4
COc1ccc(C(=O)N2CCC(N3CCN(c4ccccc4)CC3)CC2)cc1OC	-11%	i	-13	12%	?	3
CC(C)OC(=O)c1c(NS(=O)(=O)c2ccccc2)sc2c1CCCC2	-18%	i	0	-53%	-89*	-2
COc1cc(/C=C2\OC(=O)c3c(OC)cccc32)ccc1O	59%	i	?	-20%	10	7
O=C(CNCc1ccc(Cl)cc1)Nc1ccc(C(=O)N2CCCCC2)cc1	-15%	i	-12	7%	-2	-11
COc1cccc(C(=O)NC2CC3CCCC(C2)N3Cc2ccc(C)cc2)c1 (stereo not drawn)	.	?	-16	0%	-112*	-18
COc1ccc(NC(=O)COC(=O)c2ccc(S(=O)(=O)N(C)c3ccccc3OC)cc2)cc1	0%	i	0	13%	2	-11
COCCCN1C(=O)c2oc3ccccc3c(=O)c2C12C(=O)N(C)c1ccccc12 (stereo not drawn)	3%	i	.	.	.	-9
Cc1cc(C)cc(OCC(=O)N(C)CC(=O)Nc2ccc(Cl)c(C(F)(F)F)c2)c1	-23%	?	-78*	-19%	4	12
CCn1c(=O)cc(SCC(=O)N2CCC(C)CC2)c2ccccc21	36%	i	-62*	?	-2	-2
SMILES	ATXN2 expr inh	S2 tox	IL1B secr inh	a7 integrin act	DRD3 antagonist	D3 ag
CCN(Cc1ccccc1)S(=O)(=O)c1ccc(C(=O)N(CCCN(C)C)c2nc3ccc(F)cc3s2)cc1	?	?	-101*	-70%	-1	-19
COc1ccc(OCC(O)CN2CCCCC2)cc1 (stereo not drawn)	-4%	i	14	-12%	-8	-12
OC(CN1C2=NCCN2c2ccccc21)c1ccc(Br)cc1 (stereo not drawn)	-23%	i	-62*	-18%	-15	-1
Cc1ccccc1NC(=O)NCCc1c[nH]c2ccccc12	-1%	i	-12	15%	43	6
COc1cc(CC(=O)O)c([N+](=O)[O-])cc1OC	-10%	i	21	24%	11	-1
CN1CCN(CCCOc2ccc(-c3ccccc3)cc2)CC1	-1%	i	-82*	-57%	-15	-9
CCOC(=O)C(=Cc1ccc(N(C)C)cc1)C(=O)c1ccccc1	-26%	i	-75*	.	2	-3
Cc1ccc2nc(Cl)c3cc(C(=O)NCCCN(C)Cc4ccccc4)sc3c2c1	.	.	.	.	.	-21
CCOCCCNC(=S)NNC(=O)CCn1nc(C)c(Br)c1C	-7%	i	0	10%[7.66 µM]	-97*	-35
CC1(C)Cc2cccc(C(=O)NCc3ccco3)c2O1	-17%	i	8	3%	?	-7
CCOc1ccc(CN2C(=O)c3ccccc3Sc3ccc(C(=O)NCc4ccco4)cc32)cc1	11%	i	.	.	.	8
COc1cc(-c2cc(OC)c(O)c(OC)c2)cc(OC)c1O	27%	i	-24	-50%	0	0
O=C(NCCCN1CCN(c2ccc(F)cc2)CC1)c1cc2c(s1)-c1ccccc1OC2	28µM*	?	.	.	.	-17
CCOC(=O)c1c(CN(CC)CC)n(-c2ccccc2)c2ccc(O)cc12	-1%	i	-60*	-23%	-8	3
Cc1cc(=O)oc2cc(OC(C)C(=O)NC3CCN(Cc4ccccc4)CC3)ccc12 (stereo not drawn)	.	i	-3	15%	-10	-3
O=C(O)CCC(=O)c1ccc2c(c1)OCCCO2	5%	i	-1	14%	-4	-7
COC(=O)[C@@]1(Cc2ccc(F)cc2)[C@H]2c3cc(C(=O)N4CCCC4)n(Cc4ccc(C)o4)c3C[C@H]2CN1C(=O)c1ccccc1	?	?	-87*	.	-24	-3

From PubChem BioAssay
